AmpC inh detg = qHTS Inhibitors of AmpC Beta-Lactamase (assay with detergent); actives 0.041% (n = 370,000); AmpC hydrolysis of nitrocefin, absorbance 480 nm, 0.01% Triton; Potency, µM (top dose mostly 114 µM), most hits filed as inhibitors; P00811; note: nearly all actives have a fitted effect of over 25% in size
Target sequence (P00811 whole entry, looked up): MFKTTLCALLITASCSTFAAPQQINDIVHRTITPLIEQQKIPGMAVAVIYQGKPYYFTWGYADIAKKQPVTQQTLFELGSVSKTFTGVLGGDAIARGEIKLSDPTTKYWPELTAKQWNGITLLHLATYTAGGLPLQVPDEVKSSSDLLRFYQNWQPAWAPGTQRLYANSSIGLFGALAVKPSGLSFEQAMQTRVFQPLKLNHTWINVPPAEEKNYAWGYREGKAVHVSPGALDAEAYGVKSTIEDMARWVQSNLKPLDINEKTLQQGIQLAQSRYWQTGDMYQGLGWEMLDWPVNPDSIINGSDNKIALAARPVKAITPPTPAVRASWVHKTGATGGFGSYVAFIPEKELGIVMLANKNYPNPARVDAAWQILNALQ
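20 mM phosphate pH 7.0 + 0.01% (detergent screen) or 0.0001% Triton X-100; 5.3 nM AmpC reagent; cpd preinc 15 min RT; nitrocefin (800 uM stock) to start; A480 q20 s × 4 min; Activity was normalised to no-enzyme and no-compound control wells.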
Vaccinia Venus = qHTS for Stage-Specific Inhibitors of Vaccinia Orthopoxvirus: Venus Reporter Primary qHTS; actives 0.46% (n = 330,000); Vaccinia virus Venus reporter expression, fluorescence; AID 720580, 2013; Potency, µM (doses to about 36.5 µM), hits mostly inhibitors; calls by dose curve; tested in A549 cells; note: nearly all actives have a fitted effect of over 30% in size
VACV mCherry inh = qHTS for Stage-Specific Inhibitors of Vaccinia Orthopoxvirus: mCherry Reporter Primary qHTS; Vaccinia virus mCherry reporter infection, fluorescence; Potency, µM (highest dose often 36.5 µM), most hits filed as inhibitors; actives 0.63% (n = 310,000); calls by dose curve; tested in A549 cells; note: nearly all actives have a fitted effect of over 35% in size
AmpC no deterg = qHTS Inhibitors of AmpC Beta-Lactamase (assay without detergent); P00811; AmpC nitrocefin hydrolysis, absorbance 480 nm, 0.0001% Triton; Potency, µM (top dose mostly 57.1 µM), actives largely listed as inhibitors; actives 0.52% (n = 330,000); note: nearly all actives have a fitted effect of over 20% in size
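AmpC (5.3 nM in the dispensed reagent) in 20 mM phosphate pH 7.0 with 0.01% (detergent screen) or 0.0001% Triton X-100 was preincubated with compounds for 15 min at room temperature. Nitrocefin was then added from an 800 uM solution, and hydrolysis was followed at 480 nm.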
A number is an active result; . = inactive; ? = inconclusive; / = not tested or not shown. Hits are enriched below; roughly 1.1% of the tested compounds scored in any of these assays. Unless noted, calls come from the whole dose curve; as a rule, active = well fitted curve in the direction sought with a large enough effect; inconclusive = small, poorly fitted or top-dose-only effect, or another doubt; inactive = no such curve, though single readings can be large; an effect the other way counts as inactive or inconclusive.

SMILES	AmpC inh detg	Vaccinia Venus	VACV mCherry inh	AmpC no deterg
Cc1ccc(NC(=O)Cc2ccc(Cl)cc2)cc1S(=O)(=O)N1CCCCCC1	.	/	/	.
COc1cc(CN2CCc3nnc(C(NS(C)(=O)=O)C(C)C)n3CC2)ccc1F (stereo unspecified)	/	.	.	/
Cc1no[n+]([O-])c1COc1ccc(/C=N/n2nnnc2N)cc1	.	?	14µM	.
Cc1cccc2c(N3CCCC3)nc(CNS(=O)(=O)c3ccc4ccccc4c3)nc12	/	.	.	/
CCN(CC)C(=O)[C@H]1CC(CC(=O)NC/C=C(\C)CCC=C(C)C)C(=O)N2CCc3c([nH]c4ccc(OC)cc34)[C@]12C (stereo partly specified)	/	?	12.6µM	.
COC(=O)c1cc(CNC(=O)c2ccncc2)cc(NC(=O)c2ccccc2Cl)c1	/	.	.	/
Nc1[nH]c(=S)[nH]c(=O)c1N	/	.	.	/
Cc1cc(NC(=O)CSc2c(C)[nH]c3ccccc23)no1	?	.	.	.
CC(C)N(C(=O)[C@H]1C[C@H](CC(=O)NCc2ccco2)C(=O)N2CCc3c([nH]c4cc(-c5ccco5)ccc34)[C@]12C)C(C)C	/	?	.	.
Oc1ccc(/C=N/Nc2nc(-c3ccc(Cl)cc3)cc(C(F)(F)F)n2)cc1	.	11µM	11µM	16µM
COC(=O)c1cc(CNC(=O)c2ccc(N(C)C)cc2)cc(NC(=O)c2ccccc2Cl)c1	/	.	.	/
O=C(N/N=C/C=C\c1ccccc1[N+](=O)[O-])c1cc(-c2ccc3ccccc3c2)n[nH]1	.	?	?	10µM
CCc1cc[n+](CC(=O)c2ccc(F)cc2)cc1C(=O)O	/	.	.	/
CCC1CN(Cc2cn[nH]c2-c2ccc(OC)cc2)Cc2cc(OC)ccc2O1 (stereo unspecified)	/	.	.	/
Cc1ccc(NCCC(=O)c2cccc([N+](=O)[O-])c2)c(C)c1	.	.	.	20µM
CC1=CC(C)(C)n2c(O)c(N=NC(N)=S)c3c(C)ccc1c32	.	?	1.26µM	.
CCCCCCCCCCCCCCCC[n+]1ccc(/C=N/O)cc1	.	10µM	11µM	.
CC(C)NC(=O)c1cn([C@H]2CC[C@@H](NC(=O)/C=C/c3cccs3)CC2)nn1	/	.	.	/
COc1ccc(C2=NN(C(=S)Nc3ccccc3)C(c3ccccc3)C2)cc1 (stereo unspecified)	.	.	.	25.1µM
COc1ccc(C2CC(c3ccccc3)=NN2C(=S)Nc2ccccc2)cc1 (stereo unspecified)	.	.	.	.
COC(=O)c1c(OCc2ccccn2)cc(=O)n2c1CCN(Cc1ccc3nsnc3c1)CC2	/	.	.	/
Cc1nc2nc(C)n(CCN3CCOCC3)c(=O)c2c(-c2cccc([N+](=O)[O-])c2)c1C(=O)CCCCCCCCCCN1CCC(c2ccccc2)(c2ccccc2)CC1	/	10µM	?	/
COc1ccc2nc(Nc3nc(CSc4nc5ccccc5[nH]4)cc(=O)[nH]3)nc(C)c2c1	.	?	?	.
COc1ccc(-c2cc(C3CCN(c4cc(Cl)nc(N)n4)CC3)[nH]n2)cc1	?	/	/	.
CCSc1nnc(NC(=O)NC(CC)(C(F)(F)F)C(F)(F)F)s1	.	28µM	/	.
SMILES	AmpC inh detg	Vaccinia Venus	VACV mCherry inh	AmpC no deterg
O=C(CN1Cc2ccccc2OC(c2ccsc2)C1)N1CCC(c2nc3ccccc3[nH]2)CC1 (stereo unspecified)	/	.	.	/
O=S1(=O)CCOCCCN1Cc1ccc(F)cc1	/	?	.	/
Cc1ccc(OCCC(=O)OCC(=O)NC(=O)NC2CCCC2)cc1	.	.	.	35µM
CCc1ccc(S(=O)(=O)/N=C2\C=C(Nc3ccc(O)cc3)C(=O)c3ccccc32)cc1	.	3.98µM	?	.
COc1ccc2c(c1)OC(C)CN(CC(=O)NCc1cn[nH]c1-c1ccc(F)cc1)C2 (stereo unspecified)	/	.	.	/
C[CH2][Hg][S]c1ccccc1C(=O)O	/	11µM	?	/
CC(=O)OC1CC(OC2C(O)CC(OC3C(O)CC(OC4CCC5(C)C(CCC6C5CCC5(C)C(C7=CC(=O)OC7)CCC65O)C4)OC3C)OC2C)OC(C)C1OC1OC(CO)C(O)C(O)C1O (stereo unspecified)	/	5.6µM	4.5µM	/
Cc1cccc(NC2=C/C(=N/S(=O)(=O)c3cccs3)c3ccccc3C2=O)c1	.	.	.	.
CN1CCN(CC(=O)N2CCn3c4c(c5cc(C6CCCCC6)ccc53)CCCC42)CC1 (stereo unspecified)	.	?	11µM	.
O=C(COC(=O)CSc1ccc([N+](=O)[O-])cc1)NC1CCCCCCC1	?	.	.	32µM
O=C(C[n+]1cccc2cccc(O)c21)c1ccc(F)cc1	/	.	.	/
CCOc1cccc(CNCCc2c(C)[nH]c3ccc(OC(F)(F)F)cc23)c1O	.	10µM	?	.
CC1OC(OC2CC(O)C3(CO)C4C(O)CC5(C)C(C6=CC(=O)OC6)CCC5(O)C4CCC3(O)C2)C(O)C(O)C1O (stereo unspecified)	/	?	0.089µM	/
COC(=O)CSc1nc(C)cc(C(F)(F)F)c1C#N	.	.	/	.
Cc1cnc(-n2ncc(C(=O)NCCN3CCOCC3)c2C2CC2)nc1-c1cccs1	/	.	.	/
Cc1cc(C)c2cc3c(N)c(C(=O)N4CCc5ccccc5C4)sc3nc2c1	.	.	.	0.32µM
CCOC(=O)c1c(NC(=O)C2C3CCC(O3)C2C(=O)O)sc(C)c1-c1ccc(C)cc1 (stereo unspecified)	.	11µM	/	.
CCOC(=O)Cn1c(=NC(=O)CSC(C)=O)sc2cc(F)ccc21	?	.	.	35µM
C=C1C(=O)C=C2CN(C(=O)c3ccccc3)[C@@](Cc3ccc(F)cc3)(C(=O)OC)[C@@H]12	.	8.9µM	?	.
O=C1NC(=O)c2cc(Br)cc3cccc1c23	.	.	.	.
C[N+]1(CC(=O)c2ccc(O)c(O)c2)CCOCC1	/	.	.	/
CCc1ccc(S(=O)(=O)/N=C2\C=CC(=O)c3ccccc32)cc1	.	/	/	15.8µM
O=C(CSc1c[nH]c2ccccc12)N1CCCc2ccccc21	?	.	.	18µM

Screening data as filed in PubChem BioAssay.
